Rows were chosen to be rich in hits. Some 7.7% of all compounds tested hit in one or more screens of this group.
FMDV antiviral = foot and mouth disease virus antiviral activity; FMDV antiviral cell-based qHTS; Potency, µM (doses to about 57.9 µM), inactives show at the highest dose activity change, negative = inhibition, usual class: inhibitors; hit rate 1.2% among 410,000; AID 1159524; calls by dose curve; tested in HEK293T cells; note: read-out not given here; potency is the fitted concentration of half-maximal effect; nearly all actives have a fitted effect of over 45% in size
HCMV antiviral = inhibitors of human cytomegalovirus | HFF cells, HCMV-luciferase reporter, 72 h; hits give low values | activity change, negative = inhibition, % at 57.5 µM | hit rate 4.5% among 410,000 | AID 1259415; in the data active = activity change below about -60%; inconclusive = no clear call, values can overlap the other calls; inactive = above about -39%
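Compounds were evaluated in HFFs infected with an HCMV luciferase reporter virus (MOI 1 PFU/cell). Luciferase in lysates collected 72 h post infection served as the replication measure.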
RE007 growth inh = less growth of the S. pombe RE007 Vpr strain | S. pombe RE007 Vpr strain, BacTiter-Glo ATP luminescence, 24 h | Potency, µM (top dose mostly 92.2 µM), for the others: at the highest dose activity change, negative = less growth, usual class: inhibitors | hit rate 0.21% among 360,000; active = well fitted falling curve with a large enough effect; inconclusive = small, poorly fitted or top-dose-only effect; inactive = no such curve, though single readings can be large or run the other way; note: potency is the fitted concentration of half-maximal effect; nearly all actives have a fitted effect of over 50% in size
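Fission yeast RE007 carrying one integrated HIV-1 vpr copy, seeded at OD 0.01 in PMG+AL medium with 23 nL pinned compound. Grown 24 h at 30 degrees; viability read by BacTiter-Glo luminescence after 5 min.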
Sm TGR inh = S. mansoni TGR enzyme inhibition; purified TGR, DTNB reduction, TNB absorbance 405 nm; Potency, µM (top dose mostly 114 µM), for the others: at the highest dose activity change, negative = inhibition, usual class: inhibitors; hit rate 3% among 360,000; AID 485364; note: potency is the fitted concentration of half-maximal effect; nearly all actives have a fitted effect of over 60% in size
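Kinetic colorimetric format: TGR-catalysed, NADPH-driven DTNB reduction monitored via TNB absorbance. Enzyme dispensed at 20 nM; compound exposure 15 min at room temperature before reaction start.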
Giardia FBPA inh = inhibitors of Giardia lamblia fructose-1,6-bisphosphate aldolase. A8B2U2. purified Giardia FBPA. Potency, µM (titrated, usually from 59.6 µM), inactives show top-dose activity, negative = inhibition, usual class: inhibitors. hit rate 0.71% among 290,000; note: potency is the fitted concentration of half-maximal effect; nearly all actives have a fitted effect of over 55% in size
Target sequence (A8B2U2 whole entry, looked up): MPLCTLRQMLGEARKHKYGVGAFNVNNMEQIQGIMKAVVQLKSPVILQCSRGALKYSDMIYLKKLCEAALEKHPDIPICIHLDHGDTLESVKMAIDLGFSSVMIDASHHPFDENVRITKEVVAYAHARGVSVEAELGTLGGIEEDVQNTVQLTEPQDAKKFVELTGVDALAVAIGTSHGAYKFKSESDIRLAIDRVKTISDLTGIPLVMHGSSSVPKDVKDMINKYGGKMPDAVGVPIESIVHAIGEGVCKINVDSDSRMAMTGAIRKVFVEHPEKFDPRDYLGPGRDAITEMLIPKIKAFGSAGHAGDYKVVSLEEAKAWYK
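Giardia FBPA (40 nM reagent) was preincubated 10 min at RT with compound (up to 57.5 uM final), then substrate plus GAPDH/TPI/NAD/arsenate coupling system with diaphorase/resazurin was added; resorufin fluorescence (525/598 nm) was read after 20 min.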
Tb PYK inh = blocks Trypanosoma brucei pyruvate kinase; Q57TT1; TbPYK enzyme, Kinase-Glo Plus ATP luminescence, 45 min; Potency, µM (highest dose often 76.8 µM), for inactives: at the highest dose activity, negative = inhibition, actives largely listed as inhibitors; hit rate 0.12% among 410,000; AID 624173; note: potency is the fitted concentration of half-maximal effect; nearly all actives have a fitted effect of over 50% in size
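Enzyme and substrate buffer are dispensed first and compound is pin-transferred. ADP at 130 uM final then starts the reaction, which runs 45 min at room temperature. Detection reagent is added for 10 min before luminescence is imaged.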
* hit, by the source's call; ? = inconclusive; nt = no result shown; ! = repeats disagree; [ ] = dose if it differs, or a comment. Unless noted, calls come from the whole dose curve; as a rule, active = well fitted curve in the direction sought with a large enough effect; inconclusive = small, poorly fitted or top-dose-only effect, or another doubt; inactive = no such curve, though single readings can be large; an effect the other way counts as inactive or inconclusive. % is set by controls: 0 for no effect and ±100 for the full control effect.

SMILES	FMDV antiviral	HCMV antiviral	RE007 growth inh	Sm TGR inh	Giardia FBPA inh	Tb PYK inh
Cn1cnc([N+](=O)[O-])c1Nc1ccc(O)cc1	-6.6%	-24.0	4.2%	25.1µM*	?	-0.8%
O=C1N/C(=N\N=C\c2ccc3ncccc3c2)SC1Cc1ccc(SC(F)F)cc1 (stereo not given)	5.9%	19.5	-14.9%	0.1%	-9.1%	4.8%
CC(C)C[C@@H]1COc2cc(N3CCCC3)ccc2S(=O)(=O)N1	nt	-5.8	nt	nt	nt	nt
Cc1cccc2cc(/C=C/C(=O)c3ccco3)c(Cl)nc12	-13.1%	35.8	-12.9%	7.94µM*	7.3%	-2.4%
Oc1c(CN2CCCCC2)cc(COCc2ccccc2)c2cccnc12	-28.0%	-96.3*	?	35.5µM*	4.9%	-8.8%
COCC(=O)Nc1cc(C(=O)N2CCN(c3ccccc3)CC2C)c2c(c1)nc(-c1ccncc1)n2C (stereo not given)	8.5%	nt	nt	nt	nt	nt
CC(=O)c1ccc(-c2nc3ccccc3n2C)o1	36.3%	134.7	-15.4%	39.8µM*	-13.8%	-24.2%
O=c1c(-c2cccs2)nc2cncnc2n1Cc1ccccc1	4.0%	nt	nt	nt	4.0%	nt
N#Cc1ccc(N/N=C/c2cn(-c3ccccc3)nc2-c2ccccc2)c([N+](=O)[O-])c1	-8.6%	38.8	4.0%	-20.2%	20.4%	-3.1%
CC(C)(C)C(=O)Nc1sc2c(c1-c1nc3ccccc3[nH]1)CCCC2	-6.2%	-107.4*	0.1%	-32.2%	-3.0%	-0.3%
O=C(C1CCCN(c2ncnc3c2nc2n3CCCCC2)C1)N1CCN(c2ccccc2)CC1 (stereo not given)	?	-62.0*	13.3%	13.2%	nt	-7.2%
Cc1c(CNC2CCCCC2)c(C(=O)O)c(C)n1Cc1ccc(Cl)cc1	-4.5%	-4.9	nt	-7.5%	nt	-15.9%
O=C(CSc1nnc(-c2ccc(F)cc2)c2ccccc12)Nc1ccccc1	1.7%	-63.2*	8.4%	6.8%	2.7%	-2.2%
CCOc1c(Br)cc(CNc2ccc3c(c2)OCCO3)cc1OC	25.1µM*	-81.6*	-20.1%	?	?	-10.4%
Cc1c2oc3c(C)ccc(C(=O)NC4C(=O)NC(C(C)C)C(=O)N5CCCC5C(=O)N(C)CC(=O)N(C)C(C(C)C)C(=O)OC4C)c3nc-2c(C(=O)NC2C(=O)NC(C(C)C)C(=O)N3CCCC3C(=O)N(C)CC(=O)N(C)C(C(C)C)C(=O)OC2C)c(N)c1=O (stereo not given)	-5.5%[27 µM]	nt	nt	nt	nt	nt
Cc1ccc(N2CCN(C(=O)c3c(C)oc4ncnc(N5CCCCC5)c34)CC2)c(C)c1	0.0%	-6.7	nt	-2.9%	nt	-4.2%
COc1ccc(C=C2C=C(C(C)(C)C)C(=O)C(C(C)(C)C)=C2)cc1OC	22.4µM*	-98.6*	2.2%	4.47µM*	2.6%	4.4%
CCn1cc(C(=O)NCc2cccc(F)c2)c(=O)c2cc(F)c(N3CCN(C(=O)c4ccco4)CC3)cc21	15.8µM*	-86.0*	22.6%	-16.4%	3.8%	-1.4%
CCN1CCc2nc(N)oc2CC1	-16.1%	-70.0*	-1.1%[18.4 µM]	5.62µM*	-1.9%	4.0%
COC(=O)C1CCCCN1Cc1ccc2c(c1)CN(C(=O)c1cc(C)nc3cc(F)ccc13)CCO2 (stereo not given)	-23.0%	nt	nt	nt	nt	nt
COc1cc(/C=C(\C#N)C(=O)N2CCOCC2)cc(Br)c1O	0.4%	-9.6	-2.0%	?	?	-14.0%
Cc1ccc(C2=CN(CCC(=O)O)C(=O)C2)cc1	nt	25.8	nt	nt	nt	nt
Cc1cccc(NC(=O)Cn2c(=O)n(CCCCCC(=O)NCc3ccccc3)c(=O)c3sccc32)c1	0.0%	-33.4	nt	-3.2%	nt	-8.5%
Cc1noc(/C=C/c2ccccc2F)c1S(=O)(=O)N1CCC(C(=O)Nc2ccc(C#N)cc2)CC1	?	11.6	nt	2.5%	nt	1.9%
CCc1ccccc1NC(=O)c1nc2nc(C)cc(C(F)F)n2n1	-16.6%	?	nt	6.7%	nt	1.1%
SMILES	FMDV antiviral	HCMV antiviral	RE007 growth inh	Sm TGR inh	Giardia FBPA inh	Tb PYK inh
O=C(NC(=S)Nc1ccccn1)c1cncc(Br)c1	46.4%	-29.1	-11.2%	2.0%	-25.9%	1.6%
CC(=NNC(=S)N1CCN(C2CCCCCC2)CC1)c1ccccn1	?	-96.5*	1.7%	nt	nt	?
COc1ccc(CCNc2oc(Cc3ccccc3)nc2C#N)cc1OC	14.1µM*	-13.8	-1.1%	16.3%	0.5%	0.0%
O=C(CSc1nccn1Cc1ccc(F)cc1)Nc1ccc2c(c1)OCCO2	52.9%	48.1	nt	-1.9%	nt	-10.8%
O=C(Nc1ccc(N2CCCCC2)cc1)c1ccc2c(c1)OCCO2	-21.6%	-91.1*	0.4%	-14.5%	-4.3%	-8.4%
O=C1CCCC2=C1C(c1ccc(O)cc1)c1c(ccc3ccccc13)N2 (stereo not given)	-6.7%	-5.3	-13.6%	25.1µM*	3.6%	-3.0%
CCOCCc1nn2c(=O)cc(COC(=O)c3ccccc3NC(=O)CC(C)C)nc2s1	-23.4%	15.4	nt	2.8%	nt	-3.3%
CCCC[C@@H]1C[C@H]1C(NC(=O)c1cccnc1)c1ccc(-c2ccccc2)cc1 (stereo not given in full)	nt	nt	nt	nt	0.9%	nt
CCC1N=C(SC)NC(C)=C1C(=O)c1ccccc1 (stereo not given)	-8.9%	-68.6*	-0.2%	0.4%	2.1%	10.5%
CN1CCN(S(=O)(=O)c2ccc(NC(=S)NC(=O)c3ccc(Cl)cc3)cc2)CC1	-3.5%	63.8	8.4%	22.4µM*	-4.1%	-5.8%
COc1ccc(Cn2ccc3nc(C)c(C(=O)N4CCN(c5ccccc5F)CC4)cc3c2=O)cc1	0.0%	7.7	nt	2.4%	nt	4.8%
COc1cc([C@H]2NC(=O)C[C@H]2C(=O)OCc2ccccc2)ccc1OC(C)C	nt	-14.7	nt	nt	nt	nt
CCOc1ccc2nc(Cl)c(C3CC(c4ccco4)=NN3S(C)(=O)=O)cc2c1 (stereo not given)	-7.4%	4.7	-2.2%	31.6µM*	-0.8%	-8.9%
COc1ccc(S(=O)(=O)N(CC(=O)Nc2cccc(C)c2)c2ccc(C)cc2)cc1OC	-15.3%	4.7	nt	14.8%	nt	-3.0%
Cc1ccc(NC(=O)c2ccc(S(=O)(=O)N(C)c3ccccc3)cc2)cc1S(=O)(=O)N1CCOCC1	12.6µM*	0.0	-6.3%	nt	nt	1.5%
O=C(NCc1ccccc1F)C(=O)NCC(c1ccco1)S(=O)(=O)c1cccs1 (stereo not given)	-12.8%	7.4	nt	12.6µM*	nt	0.3%
COC(=O)c1nc(NC(=O)c2cc(OC)c(OC)c(OC)c2)n[nH]1	-28.4%	18.2	3.6%	31.6µM*	nt	9.4%
Cc1noc(NS(=O)(=O)c2ccc(NC(=O)C(C)C)cc2)c1C	-13.6%	4.3	3.1%	25.1µM*	8.8%	2.3%
C[C@]12c3[nH]c4ccc(Cl)cc4c3CCN1C(=O)[C@@H](CC(=O)NCc1cccc(C(F)(F)F)c1)C[C@@H]2C(=O)N1CCCCC1	?	-103.7*	0.8%	nt	nt	5.1%

Screens (PubChem)
